Compound activity as filed in PubChem.
A selection: hits, their analogues and other compounds. The true share with any hit is near 2.8%.
PG9 binder: PG9 antibody binding by small molecule. TR-FRET gp120-PG9 antibody binding. inhibition, % at 6.7 µM. hit rate 0.43% among 360,000; in the data active = inhibition above about 8.5%
PP1 inh: counter-screen for PP5 inhibitors: inhibitors of human PP1-alpha. P62136. purified PP1alpha, OMFP fluorescence. AID 2235. hit rate 0.9% among 320,000. inhibition, % at 6.7 µM;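 active = inhibition above the mean inhibition of all tested compounds plus 3 SD, computed separately for each screening campaign, cut at about 15% in these data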
PP5 primary: PP5 (human) phosphatase inhibition. inhibition, % at 6.7 µM. purified PP5c, OMFP substrate fluorescence. hit rate 0.18% among 320,000. P53041;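 active = inhibition above the campaign's mean inhibition across all tested compounds plus 3 SD, cut at about 9.5% in these data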;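 note: 0% = DMSO only and 100% = 100 µM cantharidin control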
NR1D1 modulator: modulates human Rev-erb alpha binding to DNA | P20393 | Rev-erbα–FITC-DNA binding, fluorescence polarization, 90 min | activity, % at 10 µM | hit rate 0.79% among 370,000;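 active = activity above about 14%, limit read from the data; passing the limit was not always enough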;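 note: 0% = DMSO wells with 35 nM protein and 100% = DMSO wells with 750 nM protein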
KLK7 zymogen act: activates the human kallikrein-7 zymogen | purified proKLK7, EDANS-DABCYL substrate fluorescence; 100% is mature enzyme control, 0% vehicle | activation, % at 7 µM | hit rate 0.9% among 370,000;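 active = activation above the mean of all tested compounds plus 3 SD, computed per campaign excluding outliers beyond control limits, cut at about 13% in these data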
GASC-1 inh: human JMJD2C demethylase inhibition | Q9H3R0 | GST-JMJD2C(1-420) H3K9me3 demethylation, DELFIA europium | inhibition, % at 2.35 µM | hit rate 0.069% among 330,000;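 active = more than half of a compound's replicate wells show inhibition beyond 50%, single wells judged on their own value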;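 note: signal counts dimethyl H3K9 product captured on neutravidin plate; 0% = median of DMSO wells and 100% = 0.3 times that DMSO median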
Target sequence (Q9H3R0 1-420 limits assumed): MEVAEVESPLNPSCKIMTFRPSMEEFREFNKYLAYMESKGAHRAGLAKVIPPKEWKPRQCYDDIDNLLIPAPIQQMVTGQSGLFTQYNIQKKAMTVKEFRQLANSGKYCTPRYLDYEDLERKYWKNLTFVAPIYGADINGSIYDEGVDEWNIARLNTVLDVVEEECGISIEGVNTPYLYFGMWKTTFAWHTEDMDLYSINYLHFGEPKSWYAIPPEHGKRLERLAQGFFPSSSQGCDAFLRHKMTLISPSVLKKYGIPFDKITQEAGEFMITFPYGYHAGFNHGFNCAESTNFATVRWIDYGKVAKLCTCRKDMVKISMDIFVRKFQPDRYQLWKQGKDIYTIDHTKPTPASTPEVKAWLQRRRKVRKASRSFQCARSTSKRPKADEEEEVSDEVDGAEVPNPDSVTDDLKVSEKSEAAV
The depositor's hits bear a star; nt = not tested or not shown.

SMILES	PG9 binder	PP1 inh	PP5 primary	NR1D1 modulator	KLK7 zymogen act	GASC-1 inh
O=C(N/N=C/c1ccc2cccc(OCc3ccccc3)c2n1)c1ccc(Br)cc1	1	17*	1	-16	-19	1
CCCN1C(=O)c2ccc(C(=O)Nc3cc(C)ccc3O)cc2C1=O	-2	-10	1	4	0	57*
Cn1c2ccccc2c2nnc(NN)nc21	-2	-1	3	-3	0	2
Cc1ccc2c(c1)C(=O)C(=O)N2CCCOc1ccccc1C	-1	15*	2	1	0	-1
Cc1nn(-c2ccccc2)c(Cl)c1/C=C1\SC(=S)N(CCCCCC(=O)O)C1=O	1	16*	1	-3	0	0
NC(=O)[C@@H]1CCCN1C(=O)[C@@H](Cc1ccccc1)NC(=O)[C@H]1O[C@@H](n2ccc(=O)[nH]c2=O)[C@H](O)[C@@H]1O	0	nt	nt	-1	0	nt
Cc1ccc(Oc2coc3cc(OC(=O)c4cccs4)ccc3c2=O)cc1	0	15	2	1	45*	10
C/C(=N/Nc1ccnc2cc(Cl)ccc12)c1ccc(N)cc1	-5	17*	0	-1	1	-5
CCOC(=O)[C@@]12CCC3=C1N(CCC3)C(=O)[C@H](CC(=O)N1CCCCC1)C2	nt	nt	nt	-4	0	nt
Cc1cccc(CN2CCC(Oc3ccc(C(=O)N4CCCC4)cc3)CC2)n1	-3	-2	2	2	0	66*
Cc1ccc(Nc2c(-c3ccco3)nc3ccccn23)cc1	-2	1	5	2	-26	7
COc1cc(F)cc(-c2ccc3c(c2)c(-c2cccs2)c(-c2cc(OC)cc(OC)c2)n3C)c1	-3	5	3	4	1	-6
N#Cc1ccc(Cn2ccc3ccc(-c4ccc5ccn(C(=O)c6ccccc6)c5c4)cc32)cc1	nt	nt	nt	5	-2	nt
C#CCOCCOCCOCCNc1nc(N2CCN(C(=O)[C@H](CCCCN)n3cc([C@@H](N)[C@H](C)CC)nn3)CC2)nc(N2CCN(C(=O)[C@H](CCC(=O)O)n3cc([C@@H](N)CCSC)nn3)CC2)n1	-1	nt	nt	2	0	52*
Cc1c(C)c2ccc(OCC(=O)N[C@@H](Cc3ccccc3)C(=O)O)cc2oc1=O	-1	-6	3	-9	0	4
O=C(CNc1nnnn1-c1ccccc1)N1CCCC1	nt	nt	nt	0	1	nt
C=CCn1c(Cc2cccs2)nnc1SCC(=O)Nc1ccc(C)cc1	nt	nt	nt	-4	0	nt
O=C(O)c1cccnc1SC1CC(=O)N(c2ccc(OC(F)F)cc2)C1=O (stereo not drawn)	-2	16*	4	-4	1	-1
O=C(NCc1cccs1)c1cccnc1C(=O)O	nt	0	0	nt	nt	59*
CC12CCC(c3c(C(=O)O)nn(-c4ccc(F)cc4)c31)C2(C)C (stereo not drawn)	-1	15*	1	5	0	-4
COC(=O)[C@]12C[C@H](CC(=O)NCc3ccccc3)C(=O)N(Cc3ccccc3)C1=C[C@H](C1CCCC1)O[C@@H]2C	0	nt	nt	-2	0	nt
Cc1ccc(S(=O)(=O)NC(=O)c2ccc(-c3ccc(-c4ccccc4)cc3)o2)c(C)c1	nt	16*	3	nt	nt	1
CC1CCCCN1Cc1c(O)ccc2c(=O)c(-c3nc4ccccc4s3)coc12 (stereo not drawn)	0	-6	0	2	0	-1
C[C@H]1[C@@H](N(C)Cc2cccs2)CC[C@@]23CCCN2C(=O)CCC[C@@H]13	nt	nt	nt	-1	nt	nt
C[C@H]1COc2cc(N3CCOCC3)ccc2S(=O)(=O)N1	0	nt	nt	4	0	nt
SMILES	PG9 binder	PP1 inh	PP5 primary	NR1D1 modulator	KLK7 zymogen act	GASC-1 inh
COc1ccc(OC)c(S(=O)(=O)N2CCCCC2C(=O)N2CCCN(C)CC2)c1 (stereo not drawn)	nt	nt	nt	0	0	nt
COc1cccc2cc(C(=O)C3=C(O)C(=O)N(c4cc(C)on4)C3c3cccs3)oc12 (stereo not drawn)	4	23*	2	1	2	-1
CCOC(=O)C(C)Oc1ccsc1C(=O)OC (stereo not drawn)	-1	-6	1	-1	0	51*
COc1ccc(CCNC(=O)CNS(=O)(=O)c2ccc(F)c(Cl)c2)cc1OC	-1	6	-5	-4	0	-8
CC(=O)c1ccc(CC2SC(N)=NC2=O)cc1 (stereo not drawn)	-1	16*	-3	-5	0	-3
Cc1ccc2cc(/C=C(\C#N)C(N)=O)c(N3CCCCC3)nc2c1	0	1	2	4	1	2
O=C(COC(=O)c1ccccc1NCCO)NCCC1=CCCCC1	1	-1	0	-3	10	-9
COc1ccc2c(c1)CN1C(=O)N(Cc3ccc(F)cc3)S(=O)(=O)CC21 (stereo not drawn)	nt	nt	nt	3	1	nt
Cc1cc(C)nc(SCc2nc3nc(C)cc(C)n3c2Br)n1	-1	-4	-1	-1	4	7
CCOc1ccccc1C(=O)NC(C(=O)OCC(=O)Nc1nnc(-c2ccccc2)o1)C(C)C (stereo not drawn)	nt	16*	1	nt	nt	6
O=C(c1cc2c(=O)n3ccccc3nc2s1)N1CCN(Cc2ccc3c(c2)OCO3)CC1	-1	6	4	-2	-4	-7
Cc1ccc(O)c(C(=O)c2cc(C#N)c(=O)n(-c3nccs3)c2)c1	-2	-3	-8	11	17*	-19
C[C@H](CO)N1C[C@H](C)[C@@H](CN(C)S(=O)(=O)c2ccccc2)Oc2c(NC(=O)CCC(F)(F)F)cccc2C1=O	-1	nt	nt	-5	0	53*
CN1CC=C2C(C#N)=C(N)C(C#N)(C#N)[C@H](c3cccs3)[C@H]2C1	nt	1	2	nt	nt	21
CCCNC(=O)c1ccc(N2CCC3(CC2)CC(c2cccc(Br)c2)=NO3)c(NC(=O)c2ccccc2)c1	1	16*	2	6	0	8
COc1cc(OC)cc(-n2nnnc2SCC(=O)N2CCCC2)c1	0	16*	2	-1	0	3
CC(CCN1CCC(C(O)(c2ccccc2)c2ccccc2)CC1)Oc1ccc(C#N)c(F)c1 (stereo not drawn)	nt	nt	nt	-3	0	nt
CN(C)c1ccc(-c2nn3c(-c4ccco4)nnc3s2)cc1	nt	nt	nt	-25	-39	nt
COc1ccc(-n2c(SCC(=O)C(C)(C)C)nc3c(sc(=S)n3-c3ccccc3)c2=O)c(OC)c1	-2	16*	2	4	0	-12
Cn1c(=O)c(C(=O)COC(=O)c2cc(-c3ccco3)nc3ccccc23)c(N)n(CC2CC2)c1=O	nt	21*	4	nt	nt	8
CCCNC(=O)Cn1cnc2sc(C(=O)NCCN(CC)CC)c(C)c2c1=O	-3	16*	5	-7	0	-13
